Molecules are shown by their SMILES. Results filed as inconclusive are left out. The source made the active and inactive calls. Calls come from the whole dose curve; as a rule, active = well fitted cell-killing curve with a large enough effect in the repeat runs; inconclusive = weak or mixed curves, or effect the other way; inactive = flat fitted curve, though single readings scatter.
% is set by controls: 0 for no effect and ±100 for the full control effect; potency is the fitted concentration of half-maximal effect.

A short description of the test: qHTS assay to identify small molecule agonists of the estrogen receptor beta (ER-beta) signaling pathway - cell viability counter screen (AID 1259380). Note: nearly all actives have a fitted effect of over 30% in size. The settings on record: ER-beta-bla HEK293T viability, CellTiter-Glo luminescence, 16 h; series mostly up to 92.4 µM; activity change, negative = cytotoxicity: at the top concentration. An excerpt:
National Center for Advancing Translational Sciences [NCATS]
NIH Chemical Genomics Center [NCGC]
U.S. Environmental Protection Agency [EPA]
National Institutes of Environmental Health Sciences [NIEHS]
National Toxicology Program [NTP]
U.S. Food and Drug Administration [FDA]
Estrogen receptor (ER), a nuclear hormone receptor, plays an important role in development, metabolic homeostasis and reproduction. Two subtypes of ER, ER-alpha and ER-beta, have similar expression patterns with some uniqueness in both types. Endocrine disrupting chemicals (EDCs) and their interactions with steroid hormone receptors like ER causes disruption of normal endocrine function. To identify the compounds that activate ER signaling, an ER beta-UAS-bla GripTite cell line (Life Technologies, Madison, WI, USA) containing a beta-lactamase reporter gene under the control of an UAS response element was used to screen Tox21 10K compound library. The cytotoxicity of the Tox21 compound library against the ER-beta-bla cell line was tested in parallel by measuring the cell viability using CellTiter-Glo assay in the same wells.
Tox21 Assay Protocol Summary:
ER-beta-UAS-bla HEK293T cells were dispensed at 2,000 cells/5 uL of assay medium containing 2% charcoal stripped FBS per well into black wall/clear-bottom 1536-well plates using a Multidrop Combi (ThermoFisher Scientific, Waltham, MA) dispenser. After the assay plates were incubated at a 37C and 5% CO2 for 6 hr, 23 nL of compounds dissolved in DMSO, positive controls or DMSO only was transferred to the assay plate by a Pintool station (Kalypsys, San Diego, CA). The plates were incubated at 37C and 5% CO2 for 16 hr. Then 1 uL of LiveBLAzerTM B/G FRET substrate was added using a BioRAPTR FRD (Flying Reagent Dispenser, Aurora Discovery, San Diego, CA) and then the plates were incubated at room temperature for 2 hours, and fluorescence intensity was measured by an Envision plate reader (PerkinElmer, Shelton, CT). For cell viability readout that measures cytotoxicity, 4 uL/well of CellTiter-Glo reagent was added into the assay plates using a FRD. After 30 min incubation at room temperature, the luminescence intensity in the plates was measured using a ViewLux (PerkinElmer) plate reader.
For orientation: qHTS replaces the single test concentration by a dilution series.
Take `CCCCCCCC/C=C\CCCCCCCCN`: the “activity change, negative = cytotoxicity” value was -6.31% [at 42.5 µM] (inactive).

For `CCCC(=O)OC(C)(C)Cc1ccccc1`, the “activity change, negative = cytotoxicity” value is 0.796% (inactive).

Turning to `CCN(CC)C(=O)c1cc(S(=O)(=O)Cc2ccccc2)c(N2CCC(c3ccccc3)CC2)cc1N(CC)CCN(C)C`, the Potency is 19.1 µM (active).

Regarding `CC1(C)CCC[C@]2(C)[C@H]3CCO[C@]3(C)CC[C@@H]12`, the “activity change, negative = cytotoxicity” value is -1.11% (inactive).

As for `CN1CCC[C@@H]1CCO[C@](C)(c1ccccc1)c1ccc(Cl)cc1`, the Potency is 23.7 µM (active).

`CC(C)Cn1cnc2c(N)nc3ccccc3c21`: the activity change, negative = cytotoxicity is 0.961% [at 19 µM] (inactive).

`CN1CCN(Cc2cc(-c3ccc4[nH]c(=O)oc4c3)co2)[C@@H](c2ccc(F)cc2)C1`: the Potency was 13.2 µM (active).

`O=C1OC2(c3ccc(O)cc3Oc3cc(O)ccc32)c2ccc(N=C=S)cc21`: the “activity change, negative = cytotoxicity” value is -0.157% (inactive).

With `CCCCNS(=O)(=O)c1ccc(C)cc1`, the “activity change, negative = cytotoxicity” value is 1.39% (inactive).

For `Nc1ccc(C(=O)O)c(O)c1`, the “activity change, negative = cytotoxicity” value was 7.77% [at 42.5 µM] (inactive).

Regarding `COC(=O)c1ccccc1OC`, the “activity change, negative = cytotoxicity” value was 1.19% (inactive).

For `C=CCn1c(=O)n(CC=C)c(=O)n(CC=C)c1=O`, the “activity change, negative = cytotoxicity” value was -0.158% (inactive).

Consider `OCC(F)(F)F`, for which the “activity change, negative = cytotoxicity” value is 0.907% (inactive).

Regarding `Cc1ccc(C(=O)O)cc1`, the “activity change, negative = cytotoxicity” value was -0.854% (inactive).

In the case of `Cc1cc(C(C)(C)C)cc(C)c1CC1=NCCN1`, the “activity change, negative = cytotoxicity” value was 1.86% [at 42.5 µM] (inactive).

Regarding `O=C(/C=C/c1ccc(O)c(O)c1)O[C@@H](C(=O)O)[C@@H](OC(=O)/C=C/c1ccc(O)c(O)c1)C(=O)O`, the “activity change, negative = cytotoxicity” value was -0.0835% (inactive).

As for `O=[N+]([O-])c1ccc(F)c(Cl)c1`, the “activity change, negative = cytotoxicity” value is 1.34% (inactive).

On to `CC(C)NC[C@@H](O)COc1ccc(CC(N)=O)cc1`, for which the “activity change, negative = cytotoxicity” value is -1.48% [at 42.5 µM] (inactive).

With `CCCCCCOC(=O)C(C)CC` (stereo not given), the “activity change, negative = cytotoxicity” value was -1.51% (inactive).

For the compound `COC(=O)Nc1nc2ccc(C(=O)c3ccccc3)cc2[nH]1`, the “activity change, negative = cytotoxicity” value was -5.62% [at 42.5 µM] (inactive).

With `CCn1c2ccccc2c2cc([N+](=O)[O-])ccc21`, the “activity change, negative = cytotoxicity” value was 0.401% (inactive).

`NC[C@H]1O[C@H](O[C@H]2[C@H](O[C@@H]3O[C@H](CO)[C@@H](O)[C@H]3O)C(O)[C@H](N)C[C@@H]2N)[C@H](N)[C@@H](O)[C@@H]1O` (stereo not given in full): the activity change, negative = cytotoxicity was 1.6% [at 8.39 µM] (inactive).

For `CCCCOC(=O)CO`, the “activity change, negative = cytotoxicity” value was 6.84% (inactive).

For the compound `CCCCC(CC)COC(=O)CCCCC(=O)OCc1ccccc1` (stereo not given), the “activity change, negative = cytotoxicity” value was -3.68% (inactive).

`Nc1nc(N)nc(-c2cc(Cl)ccc2Cl)n1`: the “activity change, negative = cytotoxicity” value is 0.593% [at 42.5 µM] (inactive).

With `CC[C@H](C)COC(=O)/C=C/c1ccc(N=Cc2ccc(OC)cc2)cc1`, the Potency was 6.1 µM (active).

For the compound `CC(C)CCOC(=O)/C=C/c1ccccc1`, the “activity change, negative = cytotoxicity” value was 5.21% (inactive).

Consider `O=[N+]([O-])c1cccc(C(F)(F)F)c1`, for which the “activity change, negative = cytotoxicity” value is 8.55% (inactive).

On to `COCCOc1cc2cc(C(=O)NC3CCN(C(C)C)CC3)n(CC(=O)Nc3ccc(Cl)cn3)c2cn1`, for which the “activity change, negative = cytotoxicity” value was -4.11% (inactive).

`OCCN1CCN(CCCN2c3ccccc3Sc3ccc(C(F)(F)F)cc32)CC1`: the Potency is 26.6 µM (active).

As to `CCCCC/C=C\C/C=C\CCCCCCCC(=O)O`, the Potency was 43.3 µM (active).

In the case of `Cc1c(C)c2c(c(C)c1O)CC[C@@](C)(CCC[C@H](C)CCC[C@H](C)CCCC(C)C)O2`, the “activity change, negative = cytotoxicity” value is 0.0275% (inactive).

As for `O=[N+]([O-])c1ccc(O)cc1C(F)(F)F`, the “activity change, negative = cytotoxicity” value was -3.02% (inactive).

For the compound `O=C1CCc2cc(OCCCCc3nnnn3C3CCCCC3)ccc2N1`, the “activity change, negative = cytotoxicity” value was -6.16% [at 42.5 µM] (inactive).

Take `COc1ccc2c(c1)c(CC(=O)OC/C=C(\C)CC/C=C(\C)CCC=C(C)C)c(C)n2C(=O)c1ccc(Cl)cc1`: the “activity change, negative = cytotoxicity” value was 0.0983% [at 42.5 µM] (inactive).

`Cc1ccc(C(C)C)cc2c(C)ccc1-2`: the “activity change, negative = cytotoxicity” value was -3.64% [at 42.5 µM] (inactive).

`CN(C)Cc1ccccc1O`: the “activity change, negative = cytotoxicity” value was 3.56% (inactive).

Turning to `O=S(=O)(O)c1ccccc1/C=C/c1ccc(-c2ccc(/C=C/c3ccccc3S(=O)(=O)O)cc2)cc1`, the “activity change, negative = cytotoxicity” value is 0.746% (inactive).

Regarding `COc1cc(C)ccc1O`, the “activity change, negative = cytotoxicity” value is 0.39% (inactive).

Take `O=C1C(c2[nH]c3ccc(S(=O)(=O)O)cc3c2O)=Nc2ccc(S(=O)(=O)O)cc21`: the “activity change, negative = cytotoxicity” value was 2.58% (inactive).
